According to ChEMBL document CHEMBL3988442, “University of Dundee, Small-Polar-MMV Screening Library” (2021):

Molecular target: AMP-activated protein kinase, AMPK (Homo sapiens) (UniProt P54646+O43741+P54619+Q9UGJ0+Q9Y478+Q13131+Q9UGI9)
Assay: AMP-dependent Kinase enzyme assay. An in vitro enzyme assay that detects ADP turnover that is directly proportional to AMPK activity. This uses naive AMPK that is activated during the assay with MK-8722
Format: functional
Set-up: scale not given: direction of the effect not stated beside the values
Settings: 30 µM

Compound | Percent Effect [%]
Cc1cc(-c2cc3nc(C)c(C)c(NCC4COCCO4)n3n2)no1 (centres undefined) | 17.6
Cc1noc(C2CCCN(Cn3cc(Br)cn3)C2)n1 (centres undefined) | -2.31
Cc1ccc(CNc2ccn(CCC(N)=O)n2)c(Br)c1 | 1.48
O=C(Nc1ccccc1C(=O)NCCN1CCOCC1)c1ccco1 | -3.24
c1nc(N2CCOCC2)sc1-c1cncn1CCCN1CCCCC1 | -0.295
Cc1cnc(CN(C)Cc2cccc(OC(F)(F)F)c2)cn1 | -3.05
Cc1nsc(N2CCCN(CC(=O)N(C)C3CC3)CC2)n1 | 7.25
CCC(C(=O)NC1(COC)CCCC1)n1cccn1 (centres undefined) | -12
Cn1cc(N2CCN(c3ccc(C#N)cc3Br)CC2=O)cn1 | -4.14
O=C(NCc1ccc(-n2cncn2)nc1)c1cc[nH]n1 | 2.82
COC(=O)C1CCN(C(=O)Cn2ccc(-c3ccc(F)cc3)n2)CC1 | -0.768
O=C1CN(Cc2cn(C3CCN(C4CSCCSC4)CC3)nn2)CCN1 | -9.53
Cc1cnn(Cc2cccc(OCC(N)=O)c2)c1 | -0.231
CC(CNC(=O)c1cc(Cn2cnc3ccccc32)[nH]n1)N1CCCC1 (centres undefined) | -5.09
Cc1nc(C2CCCN2CCOCC2CC2)no1 (centres undefined) | -0.854
Clc1ccc2cccnc2c1CNC1CCc2ncnn2C1 (centres undefined) | 3.85
N#Cc1cccnc1NCCc1cc(F)cc2c1OCOC2 | 22.2
Cc1ccccc1N1CCN(C(=O)CCc2nncn2C)C(C)C1 (centres undefined) | 6.58
O=C(Cc1ccccc1Cl)Nc1cc(N2CCCC2)ncn1 | 0.395
CCNc1ncc(CN2CCOC(Cc3cccc(OC)c3)C2)cn1 (centres undefined) | 0.956

Compound | Percent Effect [%]
CO[C@H]1CN(Cc2c(C)ccc3ncccc23)CC[C@H]1N | 1.31
CC(C)C(C(=O)N(C)C)c1cccc(Cl)c1 (centres undefined) | 6.38
CNC(=O)NC(=O)CN1CCc2c(Br)ccc(F)c2C1 | 5.32
CCCSCC(=O)N1CCCC(CO)(CCC)C1 (centres undefined) | 7
CN(C)CCC1CCN(c2cc(N3CCCC3CO)ncn2)CC1 (centres undefined) | -6.25
O=C(c1ccc2[nH]cnc2c1)N1CCC(Oc2ccccn2)CC1 | 3.35
Cc1nc(NC(=O)NCCCN2CCC(C(N)=O)CC2)sc1C | 6.51
CN(C)CC(=O)NC1CC(C)(C)Cc2nc(C(C)(C)C)ncc21 (centres undefined) | -0.385
COc1ccc(N2CCC(NC(=O)c3sccc3C)CC2)cc1 | -1.46
CC(C)n1cc(CN(Cc2ccc(F)cc2)CC2CCCO2)cn1 (centres undefined) | 5.24
O=C(CCCN1CCCCC1)N[C@H](C(=O)O)c1cccc(F)c1F | 6.38
COCCN1CCN(Cc2cnc(C3(C)CCCCO3)nc2)CC1 (centres undefined) | 11.3
CSCCC(NC(=O)c1ccco1)C(=O)N(C)Cc1ccsc1 (centres undefined) | -5.54
O=C(NCCN1CCNC1=O)c1cnc(-c2cccnc2)nc1 | 6.47
CC(C)CN(C(=O)Nc1cccc(C(=O)N(C)C)c1)C1CC1 | 0.783
O=C(NC1CC1)C1CNCCN1C(=O)CCOc1ccccc1 (centres undefined) | 4.98
CC(NC(=O)NCc1cccnc1N(C)C)c1cccs1 (centres undefined) | -8.61
CCn1cnnc1CNC(=O)N1CCOC(c2ccc(Cl)cc2)C1 (centres undefined) | -4.37
COc1ccc(CCn2cnc(C#N)n2)cc1 | -6.21
